From PubChem BioAssay (NCI)
Several values for one entry are separate records, joined by “and”; a condition that tells them apart may be missing. Equal values may be shown once. This is part of a sample that, as a whole, favours compounds with a hit. Of some 79,000 tested, about 15% had one in any assay. More than one record can exist for a structure, and the calls need not agree. Activity calls are given as the source filed them. Rule as the data show it: active = growth inhibition above about 70%; inactive = the rest.

Experiments:
[1] = NCI Yeast Anticancer Drug Screen. Data for the mlh1 strain (AID 171);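 also: 0% = growth of vehicle-treated control cultures of the same strain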; details: S. cerevisiae mlh1 strain growth inhibition, stronger effect = higher value
Procedure, shortened: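 Compounds are applied to a genetically altered yeast strain, and its growth is compared with that of vehicle-treated cultures to give percent inhibition.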

[2] = NCI Yeast Anticancer Drug Screen. Data for the sgs1 strain (AID 173);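 also: 0% = growth of vehicle-only control cultures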; details: S. cerevisiae sgs1 mutant, stronger effect = higher value
Procedure, shortened: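 Compounds applied to genetically altered yeast; growth compared with vehicle-treated cultures to give % inhibition.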

[3] = NCI Yeast Anticancer Drug Screen. Data for the mlh1 rad18 strain (AID 175); details: S. cerevisiae mlh1 rad18 strain growth inhibition, stronger effect = higher value
Procedure, shortened: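 Cells of a genetically altered yeast strain, deficient in DNA damage repair, were treated with compound. Their growth was then compared with that of vehicle-treated cultures to give inhibition.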

[4] = NCI Yeast Anticancer Drug Screen. Data for the rad18 strain (AID 177); details: S. cerevisiae rad18 mutant growth inhibition, stronger effect = higher value
Procedure, shortened: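 Compounds are applied to a repair-deficient yeast strain, and growth is compared with that of vehicle-treated cultures to give percent inhibition.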

[5] = NCI Yeast Anticancer Drug Screen. Data for the rad52 strain (AID 147);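 also: 0% = growth of vehicle-treated control cultures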; details: S. cerevisiae rad52 mutant growth inhibition, stronger effect = higher value
Procedure, shortened: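 DNA repair-defective yeast; compound exposure; growth scored against vehicle controls.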

[6] = NCI Yeast Anticancer Drug Screen. Data for the wt1 strain (AID 149);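 also: 0% = growth of vehicle-treated wt1 cultures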; details: S. cerevisiae wt1 strain (SPY 50644) growth inhibition, stronger effect = higher value
Procedure, shortened: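 Vehicle-normalised growth inhibition; strain wt1; compound exposure.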

[7] = NCI Yeast Anticancer Drug Screen. Data for the rad50EPP+ strain (AID 151);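 also: 0% = growth of vehicle-treated control cultures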; details: S. cerevisiae rad50 mutant strain, stronger effect = higher value
Procedure, shortened: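 rad50EPP+ yeast treated with test compounds. Readout: growth vs vehicle control.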

[8] = NCI Yeast Anticancer Drug Screen. Data for the rad50 strain (AID 155);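 also: 0% = growth of vehicle-only cultures of the same strain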; details: S. cerevisiae rad50 strain growth inhibition, stronger effect = higher value
Procedure, shortened: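 A DNA repair-deficient yeast mutant serves as the test organism; compound-induced growth inhibition is calculated against vehicle-treated cells.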

[9] = NCI Yeast Anticancer Drug Screen. Data for the mec2-1 strain (AID 157); details: S. cerevisiae mec2-1 strain, stronger effect = higher value
Procedure, shortened: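 Growth inhibition is read against vehicle-treated controls after compound exposure of the mec2-1 yeast strain, which is defective in DNA damage repair or cell cycle control.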

[10] = NCI Yeast Anticancer Drug Screen. Data for the rad14 strain (AID 159);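 also: 0% = growth of vehicle-treated control cultures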; details: S. cerevisiae rad14 strain growth inhibition, stronger effect = higher value
Procedure, shortened: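 Vehicle-treated cultures served as the baseline for growth inhibition of a DNA repair-mutant yeast strain exposed to each compound.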

[11] = NCI Yeast Anticancer Drug Screen. Data for the sgs1 mgt1 strain (AID 161);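 also: 0% = growth of cultures given vehicle only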; details: S. cerevisiae sgs1 mgt1 strain, stronger effect = higher value
Procedure, shortened: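 Compounds are added to genetically altered yeast, and growth is compared with cultures given vehicle alone to give percent inhibition.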

[12] = NCI Yeast Anticancer Drug Screen. Data for the cln2 rad14 strain (AID 165);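 also: 0% = growth equal to vehicle treated cultures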; details: S. cerevisiae cln2 rad14 strain, stronger effect = higher value
Procedure, shortened: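 Growth inhibition, relative to vehicle-treated controls, is the read-out. The test organism is a yeast strain with defined genetic alterations, cln2 rad14.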

[13] = NCI Yeast Anticancer Drug Screen. Data for the bub3 strain (AID 167); details: S. cerevisiae bub3 mutant strain, stronger effect = higher value
Procedure, shortened: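 Inhibition values come from growth of compound-treated mutant yeast normalised to vehicle-treated controls.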

[14] = NCI Yeast Anticancer Drug Screen. Data for the wt2 strain (AID 169);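 also: 0% = growth of vehicle-treated yeast cultures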; details: S. cerevisiae wt2 strain growth inhibition, stronger effect = higher value
Procedure, shortened: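 Compound exposure of yeast; growth compared with vehicle controls; inhibition reported.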

[15] = NCI Yeast Anticancer Drug Screen. Data for the mgt1 strain (AID 153); details: S. cerevisiae mgt1 mutant growth inhibition, stronger effect = higher value
Procedure, shortened: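 Growth inhibition relative to vehicle controls was scored for the mgt1 yeast strain after compound exposure.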

[16] = NCI Yeast Anticancer Drug Screen. Data for the CLN2oe strain (AID 163);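 also: 0% = growth of vehicle-only control cultures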; details: S. cerevisiae CLN2oe strain, stronger effect = higher value
Procedure, shortened: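 Compound-treated yeast; growth vs vehicle ctrl = % inhibition. Genetically altered strain (cell-cycle control).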

[17] = at 5.0 µM (retest, dose inferred, filed as 0.5)
[18] = at 50.0 µM (retest, dose inferred, filed as 5.0)

Measured: growth inhibition

COc1ccc(C(=O)C(CN(C)C)CN(C)C)cc1
92% (active) and 27% (inactive): [3]; [18]
active: [1]; at 100.0 µM 74% | [2]; at 100.0 µM 78%
inactive: [1]; at 33.0 µM 4% | [2]; at 1.2 µM -7% | [2]; at 3.7 µM 29% | [2]; at 11.0 µM 26% | [2]; at 33.0 µM 32% | [3]; [17] 57% and 12% | [3]; at 50.0 µM 8.1% and 64.3% | [4]; at 1.2 µM -3% | [4]; at 3.7 µM -8% | [4]; at 11.0 µM -23% | [4]; at 33.0 µM -3% | [4]; at 100.0 µM 66%

O=[N+]([O-])c1cc[n+]([O-])cc1
46.1% (inactive) and 83.2% (active): [8]; at 50.0 µM
26.7% (inactive) and 86.5% (active): [11]; at 50.0 µM
26.8% (inactive) and 87.5% (active): [3]; at 50.0 µM
inactive: [5]; at 1.2 µM -3% | [5]; at 3.7 µM 2% | [5]; at 11.0 µM 4% | [5]; at 33.0 µM 32% | [6]; at 1.2 µM -6% | [6]; at 3.7 µM -6% | [6]; at 11.0 µM -10% | [6]; at 33.0 µM -14% | [7]; at 1.2 µM 1% | [7]; at 3.7 µM 11% | [7]; at 11.0 µM 12% | [7]; at 33.0 µM 48% | [8]; at 1.2 µM -6% | [8]; at 3.7 µM -6% | [8]; [17] -158% and 4% | [8]; at 11.0 µM -1% | [8]; at 33.0 µM 58% | [8]; [18] 66% and 60% | [9]; at 1.2 µM 4% | [9]; at 3.7 µM -2% | [9]; [17] -52% and 2% | [9]; at 11.0 µM 0% | [9]; at 33.0 µM -2% | [9]; [18] -19% and 38% | [9]; at 50.0 µM 52% and 57.5% | [10]; at 1.2 µM -2% | [10]; at 3.7 µM 1% | [10]; at 11.0 µM -1% | [10]; at 33.0 µM 19% | [11]; [17] -62% and -8% | [11]; [18] 40% and 54% | [12]; [17] -61% and -3% | [12]; [18] -19% and 19% | [12]; at 50.0 µM 50.1% and 7.4% | [13]; at 1.2 µM -12% | [13]; at 3.7 µM -8% | [13]; [17] -68% and 5% | [13]; at 11.0 µM 2% | [13]; at 33.0 µM 22% | [13]; [18] 13% and 33% | [13]; at 50.0 µM 9.95% and 68% | [14]; at 1.2 µM -3% | [14]; at 3.7 µM -2% | [14]; at 11.0 µM -3% | [14]; at 33.0 µM -11% | [1]; at 1.2 µM 3% | [1]; at 3.7 µM -6% | [1]; at 11.0 µM -3% | [1]; at 33.0 µM -3% | [2]; at 1.2 µM -2% | [2]; at 3.7 µM -3% | [2]; at 11.0 µM -8% | [2]; at 33.0 µM 33% | [3]; [17] -136% and 0% | [3]; [18] 33% and 53% | [4]; at 1.2 µM -2% | [4]; at 3.7 µM 0% | [4]; at 11.0 µM 3% | [4]; at 33.0 µM 16%
active: [5]; at 100.0 µM 98% | [6]; at 100.0 µM 99% | [7]; at 100.0 µM 98% | [8]; at 100.0 µM 99% | [9]; at 100.0 µM 99% | [10]; at 100.0 µM 99% | [13]; at 100.0 µM 99% | [14]; at 100.0 µM 99% | [1]; at 100.0 µM 99% | [2]; at 100.0 µM 99% | [4]; at 100.0 µM 98%

CCCCC/C(=C(\C#N)C(=O)OCC)c1ccccc1
inactive: [5]; at 1.2 µM -2% | [5]; at 3.7 µM -1% | [5]; at 11.0 µM 1% | [5]; at 33.0 µM 7% | [5]; at 100.0 µM 9% | [6]; at 1.2 µM -2% | [6]; at 3.7 µM -2% | [6]; at 11.0 µM -1% | [6]; at 33.0 µM -4% | [6]; at 100.0 µM -4% | [15]; at 1.2 µM -3% | [15]; at 3.7 µM -2% | [15]; at 11.0 µM -3% | [15]; at 33.0 µM -2% | [15]; at 100.0 µM 7% | [8]; at 1.2 µM -1% | [8]; at 3.7 µM -1% | [8]; [17] 7% | [8]; at 11.0 µM 4% | [8]; at 33.0 µM 7% | [8]; [18] -4% | [8]; at 50.0 µM -7% | [8]; at 100.0 µM -6% | [9]; at 1.2 µM -7% | [9]; at 3.7 µM -5% | [9]; [17] -5% | [9]; at 11.0 µM -3% | [9]; at 33.0 µM 0% | [9]; [18] -4% | [9]; at 50.0 µM 28.4% | [9]; at 100.0 µM 6% | [10]; at 1.2 µM -1% | [10]; at 3.7 µM -2% | [10]; at 11.0 µM 1% | [10]; at 33.0 µM 8% | [10]; at 100.0 µM 5% | [11]; [17] -1% | [11]; [18] 33% | [11]; at 50.0 µM 36.5% | [16]; at 1.2 µM -2% | [16]; at 3.7 µM -5% | [16]; at 11.0 µM -5% | [16]; at 33.0 µM -4% | [16]; at 100.0 µM 4% | [12]; [17] -7% | [12]; [18] 13% | [12]; at 50.0 µM -99% | [13]; at 1.2 µM 0% | [13]; at 3.7 µM 2% | [13]; [17] 1% | [13]; at 11.0 µM 6% | [13]; at 33.0 µM 11% | [13]; [18] 7% | [13]; at 50.0 µM 52.4% | [13]; at 100.0 µM 14% | [14]; at 1.2 µM -3% | [14]; at 3.7 µM -4% | [14]; at 11.0 µM -3% | [14]; at 33.0 µM -3% | [14]; at 100.0 µM 1% | [1]; at 1.2 µM -2% | [1]; at 3.7 µM 1% | [1]; at 11.0 µM 5% | [1]; at 33.0 µM 10% | [1]; at 100.0 µM 18% | [2]; at 1.2 µM -1% | [2]; at 3.7 µM 2% | [2]; at 11.0 µM 2% | [2]; at 33.0 µM 8% | [2]; at 100.0 µM 17% | [3]; [17] -6% | [3]; [18] 64% | [3]; at 50.0 µM 44.4% | [4]; at 1.2 µM 1% | [4]; at 3.7 µM 3% | [4]; at 11.0 µM 2% | [4]; at 33.0 µM 8% | [4]; at 100.0 µM 14%
